{"source": "ChEMBL document CHEMBL4513216", "about": "“Probing the Open Global Health Chemical Diversity Library for Multistage-Active Starting Points for Next-Generation Antimalarials” (ACS Infect Dis, 2020)", "note": "The whole screen tested about 69,000 compounds, of which about 8,600 (12%) showed an effect of 50% or more. Only a selection was taken, and strong results are over-represented in it overall."}
{"system": "Plasmodium berghei", "assay": "Screen against P. berghei liver stage (PbLuc), transformed with Luciferase, at 10uM", "assay_type": "functional, HepG2", "conditions": "tested at 10 uM", "units": {"INHIBITION": "%"}}
{"molecule": "CN1CCN(C(=O)c2ccc(=O)n(C)c2)Cc2ccccc21", "INHIBITION": 40.3}
{"molecule": "CCC(C)(C)C(=O)N1CCN(C2=NCC(C)S2)CC1", "note": "(stereo unspecified)", "INHIBITION": -87.7}
{"molecule": "CCS(=O)(=O)Cc1nc(-c2cnn3c(C)cc(C)nc23)no1", "INHIBITION": 70.5}
{"molecule": "COc1ccc(CN(Cc2ccco2)Cc2[nH]cnc2C)c(OC)c1", "INHIBITION": 20.6}
{"molecule": "CNC(=O)[C@@H](C1CC1)N1CCC[C@H]1C(=O)NCC(C)C", "INHIBITION": -19.6}
{"molecule": "CN(C)C(=O)CN1C[C@H]2CC[C@@H](C1)N(C(=O)CCn1cncn1)C2", "INHIBITION": 56.8}
{"molecule": "O=C(c1cc(C2CC2)nc2onc(-c3ccccc3)c12)N1CCOCC1", "INHIBITION": 51.7}
{"molecule": "CC(C)CC(=O)N1CC[C@H]2N(C)CC[C@@]2(C(=O)Nc2cccnc2)CC1", "INHIBITION": 26.7}
{"molecule": "COc1ncc(CN2CCC3(CCCN(CC4CCCCC4)C3)C2)cn1", "note": "(stereo unspecified)", "INHIBITION": 6.94}
{"molecule": "COc1ccccc1NC(=O)c1cc2c([nH]c1=O)CCCC2=O", "INHIBITION": -15.9}
{"molecule": "CCC1CN(CC(=O)Nc2cc(C)nn2C)CCO1", "note": "(stereo unspecified)", "INHIBITION": 23.4}
{"molecule": "CNc1ncccc1CN1CCCCC1c1cc(C)n2ccnc2n1", "note": "(stereo unspecified)", "INHIBITION": 13}
{"molecule": "CC(NC(=O)CSCC#N)c1ccc(F)cc1", "note": "(stereo unspecified)", "INHIBITION": -13.3}
{"molecule": "O=C(c1cc[nH]n1)N1CCCC(c2cc(C(F)(F)F)[nH]n2)C1", "note": "(stereo unspecified)", "INHIBITION": 25.1}
{"molecule": "Cc1cc(N2C[C@H](NC(=O)C3(C#N)CCOCC3)[C@@H](C(C)C)C2)ccn1", "INHIBITION": 30.7}
{"molecule": "COc1ccc(CC2CN(Cc3cncn3C)CCO2)cc1", "note": "(stereo unspecified)", "INHIBITION": 47.1}
{"molecule": "CCOc1ccc(C(=O)Nc2c(C)nc3scc(C)n3c2=O)cc1", "INHIBITION": 5.58}
{"molecule": "Cc1cc(-c2cnc(NC3CCCC3)nc2-c2ccoc2C)on1", "INHIBITION": 78.5}
{"molecule": "CNC(=O)c1cccc(CN2CCN(c3ccncc3)CC2)c1", "INHIBITION": 35.1}
{"molecule": "CCCc1noc(CNc2ccc(C(=O)N3CCCC3)cc2C)n1", "INHIBITION": 12.7}
{"molecule": "CCc1nn(C)c(Cl)c1CN1CCC(c2cc(O)nc(C)n2)CC1", "INHIBITION": 3.96}
{"molecule": "COc1ncc(CN2CCOC(C)(C(=O)N3CCOCC3)C2)cn1", "note": "(stereo unspecified)", "INHIBITION": 41.2}
{"molecule": "O=C(Nc1cc(C(F)(F)F)c[nH]c1=O)C1CCCCN1", "note": "(stereo unspecified)", "INHIBITION": -5.51}
{"molecule": "Cn1c(=O)c2cc(C(=O)NCCOc3ccccc3)ccc2n(C)c1=O", "INHIBITION": 33.7}
{"molecule": "CCn1c(CN(C)Cc2csc(C)n2)nc2cc(F)ccc21", "INHIBITION": 45.2}
{"molecule": "Cc1ccc(O)c(CN2CCc3nc(-c4cccnc4)nc(O)c3C2)c1", "INHIBITION": 32.8}
{"molecule": "CCN(CC)c1ncc(S(=O)(=O)c2cccc(C)c2)c(N)n1", "INHIBITION": 17.7}
{"molecule": "Cn1cc2ncn(C3CCN(c4ccccc4F)CC3)c(=O)c2n1", "INHIBITION": -6.03}
{"molecule": "CN(Cc1ccccn1)C1COC2(CCN(Cc3cccnc3)CC2)C1", "note": "(stereo unspecified)", "INHIBITION": 38.1}
{"molecule": "Cc1ccc(-c2nc(CN3CCCC3Cn3cncn3)cs2)o1", "note": "(stereo unspecified)", "INHIBITION": -15.5}
{"molecule": "COc1ccc(N(C(=O)c2ccccn2)C(C)C)cc1F", "INHIBITION": 50.8}
{"molecule": "Cc1ccccc1-c1noc(CN2CCc3cncnc3C2)n1", "INHIBITION": 8.195}
{"molecule": "COc1cccc2c1OCC(C(=O)NCCc1nc3c(s1)CCC3)C2", "note": "(stereo unspecified)", "INHIBITION": 40.6}
{"molecule": "CCCc1cc(NC2CCc3nc(CC)nn3C2)n2ncnc2n1", "note": "(stereo unspecified)", "INHIBITION": 16.6}
{"molecule": "Cn1cc(CN2CCC(c3[nH]ncc3S(C)(=O)=O)C2)cn1", "note": "(stereo unspecified)", "INHIBITION": 8.53}
{"molecule": "Cn1cc(NS(=O)(=O)c2ccc(F)c(F)c2)ccc1=O", "INHIBITION": 23.5}
{"molecule": "CCOc1ccnc(N2CCCN(C(=O)c3cc[nH]c3C)CC2)n1", "INHIBITION": -7.31}
{"molecule": "Cc1nccn1-c1ccc(CNC(=O)c2ccc(O)nc2)cn1", "INHIBITION": 38.3}
{"molecule": "COc1cccc(NC(=O)NCC2CCCN(C3CCOCC3)C2)c1", "note": "(stereo unspecified)", "INHIBITION": 58.8}
{"molecule": "O=C(COCC(=O)N(c1ccccc1)c1ccccc1)N1CCCC1", "INHIBITION": -7.27}
{"molecule": "COc1cc(N2C[C@@H]3COC[C@]3(COCc3ccccn3)C2)ncn1", "INHIBITION": 68.4}
{"molecule": "O=C1CC2(CCCNC2)C(=O)N1Cc1cccc(Cl)c1", "note": "(stereo unspecified)", "INHIBITION": -4.82}
{"molecule": "Cc1cc(C(=O)N2CC[C@@H]3CO[C@@H](CN4CCCC4)[C@@H]3C2)no1", "INHIBITION": 23.3}
{"molecule": "CS(=O)(=O)N1CC2(CCN(Cc3ccccn3)C2)Cc2ccccc21", "note": "(stereo unspecified)", "INHIBITION": 14.3}
{"molecule": "CCN1CCCC(CNC(=O)CCc2ccc(OC)c(F)c2)C1", "note": "(stereo unspecified)", "INHIBITION": 11.5}
{"molecule": "CCc1noc(CNCC2CCCN2c2cccnn2)n1", "note": "(stereo unspecified)", "INHIBITION": 19.5}
{"molecule": "CCC(Nc1ccc(Oc2ccc(C#N)cc2OC)cc1)C(N)=O", "note": "(stereo unspecified)", "INHIBITION": 73.1}
{"molecule": "CN(C)c1cnn(CC(=O)N2CCCCCC2)c(=O)c1", "INHIBITION": 15.4}
{"molecule": "CCN(CC1COc2ccccc2O1)C(=O)NCCCn1cncn1", "note": "(stereo unspecified)", "INHIBITION": 10.17}
{"molecule": "CC(C)[C@H]1COC(=O)N1CC(=O)N1CCCN(C(=O)c2ccoc2)CC1", "INHIBITION": 52.1}
{"molecule": "CC(C)NC(=O)N(C)C(c1cccc(F)c1)c1ccccn1", "note": "(stereo unspecified)", "INHIBITION": -132}
{"molecule": "CN(C)Cc1nc(C2(NC(=O)Nc3cccc(F)c3)CCCC2)no1", "INHIBITION": 38.2}
{"molecule": "O=C(CCn1ccc2ccccc21)N1CCC(Nc2cccnc2)CC1", "INHIBITION": -22.4}
{"molecule": "Cc1nc2c(cc1C(=O)O)CCN(CC1CC1)CC2", "INHIBITION": 74.9}
{"molecule": "COc1cc(C)c(C)cc1S(=O)(=O)N(C)CC(=O)Nc1ccon1", "INHIBITION": 27.4}
{"molecule": "O=C1CO[C@@H]2CN(S(=O)(=O)c3ccc(F)cc3)C[C@H]2N1", "INHIBITION": 82.2}
{"molecule": "Cc1ccc(N2C[C@H](C)[C@]3(CCN(c4cccnc4)C3=O)C2)nn1", "INHIBITION": 38.5}
{"molecule": "CNC(=O)[C@H]1C[C@@H]2CN(S(=O)(=O)c3ccc(F)cc3)C[C@@H]2N1C", "INHIBITION": 35.8}
{"molecule": "CCOc1ccnc(N2CCN(C(=O)c3cc[nH]n3)CC2)n1", "INHIBITION": -1.14}
{"molecule": "CCC(=O)N1CCCC1c1ccsc1", "note": "(stereo unspecified)", "INHIBITION": 50.4}
{"molecule": "CNC(=O)[C@@H]1[C@@H](c2ccccc2)CN2CCN(Cc3ccccn3)C[C@H]12", "INHIBITION": 20}
{"molecule": "CC1CCN(C(=O)CN2CC(c3nc(C4CC4)no3)C2)CC1", "INHIBITION": 58.1}
{"molecule": "O=C1N(Cc2ccc(F)c(F)c2)CCCC12CCN(C1CCSCC1)C2", "note": "(stereo unspecified)", "INHIBITION": 80.8}
{"molecule": "CN1CCN(Cc2cn3c(n2)CN(Cc2ccccn2)CC3)CC1", "INHIBITION": 24.9}
{"molecule": "O=C(O)c1ccccc1-c1ccc(CN2CCC(CO)C2)cc1", "note": "(stereo unspecified)", "INHIBITION": -12.3}
{"molecule": "Cc1cnn(CCNCC(O)c2ccc(C(F)(F)F)cc2)c1", "note": "(stereo unspecified)", "INHIBITION": 23.3}
{"molecule": "CC(NCC(=O)N1CCc2sccc2C1)c1ccccc1F", "note": "(stereo unspecified)", "INHIBITION": 14.9}
{"molecule": "CC(C)N1CCCn2c(nc(CNC(=O)c3nccn3C)cc2=O)C1", "INHIBITION": 71.6}
{"molecule": "CCS(=O)(=O)N1CCc2nc(N3CCCC3)nc(N(C)C)c2CC1", "INHIBITION": 23.1}
{"molecule": "O=C1CN(C(=O)CN(CC2CCC2)CC(F)(F)F)CCN1", "INHIBITION": 31}
{"molecule": "Clc1cc(CN2CCCCC2Cn2cncn2)c2ncccc2c1", "note": "(stereo unspecified)", "INHIBITION": -9.83}
